Experimental data as given in PubChem BioAssay (NCATS).
Results filed as inconclusive are left out. Calls of active or inactive are those of the source. Calls follow the shape of the dose curve; as a rule, active = well fitted curve in the direction sought with a large enough effect; inconclusive = small, poorly fitted or top-dose-only effect, or another doubt; inactive = no such curve, though single readings can be large; an effect the other way counts as inactive or inconclusive.

Assays:
[1] = system: Zika virus NS2B-NS3 protease (unlinked complex); assay: Primary screen GU Rhodamine qHTS for Zika virus inhibitors: Unlinked NS2B-NS3 protease assay (AID 1347159); also: % is scaled to controls: 0 for no effect and ±100 for the full control effect; nearly all actives have a fitted effect of over 60% in size
Summary of the method: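 Percent inhibition came from the 15-min rise in Rhodamine110 fluorescence (1.5 microM substrate, ~15% conversion), normalized to no-inhibitor and no-enzyme wells and Hill-fitted. Unlinked protease, 25 nM, pH 8.0 Tris buffer; compounds up to 114 microM, 15-min preincubation.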

[2] = system: Zika virus NS2B-NS3 protease (linked construct); assay: Primary screen NINDS Rhodamine qHTS for Zika virus inhibitors (AID 1347160); also: nearly all actives have a fitted effect of over 55% in size
Summary of the method: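 Rhodamine110-peptide cleavage (1.5 µM substrate) by 25 nM linked NS2B-NS3 enzyme at pH 8.0 (Tris, Tween 20), after 15 min RT preincubation with compounds; 15-min fluorescence change normalized to controls and Hill-fitted.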

[3] = target: Calcium and integrin-binding protein 1 (Homo sapiens) (UniProt Q99828); assay: Primary qHTS for Identification of Calcium Integrin Binding Protein 1 (CIB1) Competitor (AID 1508620);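 also: GST tagged CIB1 binding a fluorescein labelled alphaIIb integrin peptide tracer; top concentration of the series differs between compounds; % is scaled to controls: 0 for no effect and ±100 for the full control effect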
Summary of the method: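 CIB1-GST (1 uM final) and compound incubated 15 min at room temperature before adding FITC-alphaIIb peptide tracer (100 nM final). Competition for binding read by fluorescence polarization (ex 480, em 540) after another 15 min at room temperature.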

[4] = target: Phospholipid hydroperoxide glutathione peroxidase GPX4 (Homo sapiens) (UniProt P36969); assay: Primary qHTS Assay for Inhibitors of Recombinant Selenoprotein Glutathione Peroxidase 4 (GPX4) (AID 1845192); also: % is scaled to controls: 0 for no effect and ±100 for the full control effect; nearly all actives have a fitted effect of over 65% in size
Summary of the method: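 NADPH consumption followed by fluorescence at 340/450 nm, t=0 and after 15 min at room temperature. Reaction started with cumene hydroperoxide (0.5 mM final) after 30 min compound–GPX4 preincubation; final 200 nM GPX4, 100 nM GR, 1 mM GSH, 0.5 mM NADPH.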

[5] = target: Luciferin 4-monooxygenase (Photinus pyralis) (UniProt P08659); assay: Primary firefly luciferase (FLuc) qHTS assay for identification of artifact compounds. (AID 1845220); conditions: outcome: dose series up to 54.1 µM unless noted; also: nearly all actives have a fitted effect of over 60% in size;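 as to activity change, negative = inhibition: plate controls were DMSO vehicle for no effect and no enzyme for full effect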
Summary of the method: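 Compounds sat 15 min at room temperature with 10 uM luciferin and 10 uM ATP (pH 7.6 Tris acetate). Firefly luciferase (10 nM final) was then added, and luminescence was read 5 min later. Data normalized to no-enzyme and DMSO controls were Hill-fitted.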

[6] = Primary fluorescence-based thiol-reactive (MSTI) qHTS assay for identification of artifact compounds. (AID 1845221);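 also: thiol-reactive compounds lower the probe fluorescence signal; nearly all actives have a fitted effect of over 65% in size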
Summary of the method: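 MSTI probe at 4 uM final in 2% DMSO/PBS pH 7.4; compounds, 1 h at room temperature in dark. Fluorescence Ex/Em 525/598 nm, normalised to Acetyl-MSTI and MSTI, fitted to 4-parameter Hill.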

[7] = system: Nanoluciferase (engineered Oplophorus gracilirostris luciferase); assay: Primary Nanoluciferase (NLuc) qHTS assay for identification of artifact compounds. (AID 1845222);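 also: 0% = DMSO and -100% = no enzyme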
Summary of the method: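 Luminescence from secreted NLuc (filtered, 1:55-diluted S16 cell medium) read 5 min after Nano-Glo substrate; compounds preincubated 15 min, RT. Hill fits of inhibition normalized to DMSO and no-enzyme.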

[8] = Primary redox qHTS assay for identification of artifact compounds. (AID 1845223);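 also: 0% = DMSO and 100% = reference compound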
Summary of the method: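 Redox-cycling detection via DTT (250 uM final) oxidation coupled to Amplex Red (25 uM)/HRP (250 mU/mL) in HBSS. 15 min preincubation plus 30 min after DTT, room temperature. Ex/Em 525/598 nm; 4-parameter Hill fit against DMSO and 10 uM DA3003.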

HaCat = assay: Cytotoxic Profiling of Annotated Libraries Using Quantitative High-Throughput Screening (AID 1296008); conditions: Five cell lines viability, CellTiter-Glo ATP luminescence, 48-72 h; max response: hits give low values; also: nearly all actives have a fitted effect of over 60% in size; as to max response: % is scaled to controls: 0 for no effect and ±100 for the full control effect
Summary of the method: (§1)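 Cytotoxicity was measured as CellTiter-Glo ATP luminescence, read after 10 min at room temperature. Compound treatment of the cells lasted 48 or 72 hr at 37 degrees Celsius in a qHTS format.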

NIH3T3 = assay: as above; conditions: Five cell lines viability, CellTiter-Glo ATP luminescence, 48-72 h; max response: hits give low values
Summary of the method: as §1

C33A = assay: Primary qHTS to identify gynecologic anti-cancer compounds using libraries of approved drugs and bioactive compounds (AID 1345084); conditions: Gynecologic cancer cell panel viability, ATPlite luminescence, 48 h; series mostly up to 57.5 µM; also: nearly all actives have a fitted effect of over 55% in size; also: potency is read from the fitted curve at half-maximal effect; as to activity change, negative = cytotoxicity: % is scaled to controls: 0 for no effect and ±100 for the full control effect
Summary of the method: (§2)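 Cells, 1,000 per well, plated 16 h, then exposed 48 h at 37 C to compounds. Viability by ATPlite luminescence after 15 min at room temperature.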

CASKI = assay: as above; conditions: Gynecologic cancer cell panel viability, ATPlite luminescence, 48 h; series mostly up to 57.5 µM
Summary of the method: as §2

Es-2 = assay: as above; conditions: Gynecologic cancer cell panel viability, ATPlite luminescence, 48 h; series mostly up to 57.5 µM
Summary of the method: as §2

JEG-3 = assay: as above; conditions: Gynecologic cancer cell panel viability, ATPlite luminescence, 48 h; series mostly up to 57.5 µM
Summary of the method: as §2

OV90 = assay: as above; conditions: Gynecologic cancer cell panel viability, ATPlite luminescence, 48 h; series mostly up to 57.5 µM
Summary of the method: as §2

Tov-21-G = assay: as above; conditions: Gynecologic cancer cell panel viability, ATPlite luminescence, 48 h; series mostly up to 57.5 µM
Summary of the method: as §2

Tov112D = assay: as above; conditions: Gynecologic cancer cell panel viability, ATPlite luminescence, 48 h; series mostly up to 57.5 µM
Summary of the method: as §2

[9] = target: Glutathione peroxidase 1 (Homo sapiens) (UniProt P07203); assay: Primary qHTS Assay for Inhibitors of Recombinant Selenoprotein Glutathione Peroxidase 1 (GPX1) (AID 1845191); also: nearly all actives have a fitted effect of over 65% in size
Summary of the method: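 NADPH consumption tracked by fluorescence at 340/450 nm between t=0 and t=15 min, room temperature. Final mix: 10 nM GPX1, 100 nM glutathione reductase, 1 mM GSH, 0.5 mM NADPH, 0.5 mM cumene hydroperoxide, 0.01% BSA; 30 min compound–enzyme preincubation.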

Hek293T = assay: Primary qHTS to identify gynecologic anti-cancer compounds using libraries of approved drugs and bioactive compounds (AID 1345084); conditions: Gynecologic cancer cell panel viability, ATPlite luminescence, 48 h, control line for the selectivity index; series mostly up to 57.5 µM; also: nearly all actives have a fitted effect of over 55% in size; also: potency is read from the fitted curve at half-maximal effect; as to activity change, negative = cytotoxicity: % is scaled to controls: 0 for no effect and ±100 for the full control effect
Summary of the method: as §2

PA-1 = assay: as above; conditions: Gynecologic cancer cell panel viability, ATPlite luminescence, 48 h; series mostly up to 57.5 µM
Summary of the method: as §2

Sequence of Calcium and integrin-binding protein 1 (Homo sapiens) (Q99828 whole entry, looked up): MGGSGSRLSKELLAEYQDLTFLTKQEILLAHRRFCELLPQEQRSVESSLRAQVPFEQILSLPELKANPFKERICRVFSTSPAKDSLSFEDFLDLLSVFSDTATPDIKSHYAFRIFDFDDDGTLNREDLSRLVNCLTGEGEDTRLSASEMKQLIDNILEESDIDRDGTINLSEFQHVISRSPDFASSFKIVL
Sequence of Phospholipid hydroperoxide glutathione peroxidase GPX4 (Homo sapiens) (P36969 whole entry, looked up): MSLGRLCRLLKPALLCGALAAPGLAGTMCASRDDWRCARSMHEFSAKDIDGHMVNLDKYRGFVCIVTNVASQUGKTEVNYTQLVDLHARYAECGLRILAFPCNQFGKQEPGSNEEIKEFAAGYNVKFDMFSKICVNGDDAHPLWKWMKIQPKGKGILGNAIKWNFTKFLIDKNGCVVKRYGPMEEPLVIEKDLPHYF
Sequence of Glutathione peroxidase 1 (Homo sapiens) (P07203 whole entry, looked up): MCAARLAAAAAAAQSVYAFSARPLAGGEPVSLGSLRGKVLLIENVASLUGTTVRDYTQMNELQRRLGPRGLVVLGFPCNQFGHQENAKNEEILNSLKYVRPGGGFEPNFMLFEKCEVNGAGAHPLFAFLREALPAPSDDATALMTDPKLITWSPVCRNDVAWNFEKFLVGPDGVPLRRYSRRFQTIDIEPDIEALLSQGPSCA

CO[C@@H]1[C@@H](O)[C@@H](O[C@H]2CC[C@]3(C=O)C4CC[C@]5(C)[C@@H](C6=CC(=O)OC6)CC[C@]5(O)[C@@H]4CC[C@H]3C2)O[C@@H](C)[C@H]1O[C@@H]1O[C@H](CO[C@@H]2O[C@H](CO)[C@@H](O)[C@H](O)[C@H]2O)[C@@H](O)[C@H](O)[C@H]1O (some centres undefined)
active: Potency (C33A) 3.55 µM | Potency (Es-2) 2 µM | Potency (Tov-21-G) 3.55 µM | Potency (Tov112D) 2.51 µM
inactive: Potency [1] | Potency [2] | Potency [3] | Potency [4] | activity change, negative = inhibition [5] -6.08% [at 11.6 µM] | activity change, negative = thiol reactive [6] 52.3% [at 11.5 µM] | activity, negative = inhibition [7] 1.53% [at 11.6 µM] | redox activity (% of DA3003) [8] 5.87% [at 11.5 µM] | max response (HaCat) -22.5% | outcome (NIH3T3) | activity change, negative = cytotoxicity (CASKI) 13.6% [at 11.6 µM] | activity change, negative = cytotoxicity (JEG-3) -2.75% [at 11.6 µM] | activity change, negative = cytotoxicity (OV90) 8.02% [at 11.6 µM]

C#CC1(O)CCC2C3CCC4=CC(=O)CCC4=C3C=CC21C (centres undefined)
inactive: Potency [2] | Potency [3] | Potency [9] | outcome [5] | Potency [6] | Potency [7] | Potency [8] | outcome (HaCat) | Potency (C33A) | Potency (CASKI) | Potency (Es-2) | Potency (Hek293T) | Potency (JEG-3) | Potency (OV90) | Potency (Tov-21-G) | Potency (Tov112D)
active: Potency (PA-1) 11.2 µM

Cc1ccc(Cn2nc(C(=O)N[C@@H]3C(C)(C)[C@@H]4CC[C@@]3(C)C4)cc2-c2ccc(Cl)c(C)c2)cc1
inactive: Potency [1] | Potency [2] | Potency [3] | Potency [9] | Potency [4] | outcome [5] | Potency [6] | Potency [8] | max response (NIH3T3) -3.82% | Potency (C33A) | Potency (CASKI) | Potency (Es-2) | Potency (Hek293T) | Potency (JEG-3) | Potency (OV90) | Potency (PA-1) | Potency (Tov-21-G) | Potency (Tov112D)

CO[C@H]1C[C@H](O[C@H]2CC[C@]3(CO)[C@H]4CC[C@]5(C)[C@@H](C6=CC(=O)OC6)CC[C@]5(O)[C@@H]4CC[C@]3(O)C2)O[C@H](C)[C@H]1O
active: Potency (C33A) 0.0891 µM | Potency (CASKI) 0.891 µM | Potency (Es-2) 0.199 µM | Potency (Hek293T) 0.224 µM | Potency (OV90) 1 µM | Potency (PA-1) 0.112 µM | Potency (Tov-21-G) 0.141 µM | Potency (Tov112D) 0.0316 µM
inactive: Potency [1] | Potency [2] | Potency [3] | Potency [9] | Potency [4] | outcome [5] | Potency [6] | Potency [7] | Potency [8] | max response (NIH3T3) 1.22%

C[C@H]1CC[C@@H]2[C@@H](C)[C@H]3[C@H](C[C@H]4[C@@H]5CC=C6CC(O[C@@H]7O[C@H](CO)[C@@H](O)[C@H](O[C@@H]8O[C@H](CO)[C@@H](O)[C@H](O)[C@H]8O)[C@@H]7O[C@@H]7O[C@@H](C)[C@H](O)[C@@H](O)[C@H]7O)CC[C@]6(C)[C@H]5CC[C@]34C)N2C1 (some centres undefined)
inactive: Potency [1] | Potency [2] | Potency [3] | Potency [9] | Potency [4] | outcome [5] inactive [at 11.6 µM] | activity change, negative = thiol reactive [6] 134% [at 11.5 µM] | activity, negative = inhibition [7] -0.992% [at 11.6 µM] | max response (HaCat) -13.1% | outcome (NIH3T3) | activity change, negative = cytotoxicity (C33A) -12.6% [at 11.6 µM] | activity change, negative = cytotoxicity (CASKI) 0.984% [at 11.6 µM] | activity change, negative = cytotoxicity (Es-2) -2.66% [at 11.6 µM] | activity change, negative = cytotoxicity (Hek293T) 11.3% [at 11.6 µM] | activity change, negative = cytotoxicity (JEG-3) -0.31% [at 11.6 µM] | activity change, negative = cytotoxicity (OV90) -5.29% [at 11.6 µM] | activity change, negative = cytotoxicity (PA-1) 7.63% [at 11.6 µM] | activity change, negative = cytotoxicity (Tov-21-G) -1.56% [at 11.6 µM] | activity change, negative = cytotoxicity (Tov112D) 5.33% [at 11.6 µM]
